In the supplement of paper PMC12532568:
Structures can show the parent of a compound that is named as a salt.

Tested on: Danio rerio larvae Tg(actc1b:ZsGreen-LC3), 3 dpf
Experiment: LC3 puncta relative area vs vehicle, without NH4Cl (log2 fold change); higher = more autophagosomes
Conditions: 10 µM; treatment time 16 h; NH4Cl: none
Protocol: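 Transgenic Tg(actc1b:ZsGreen-map1lc3) zebrafish larvae (2 dpf) were treated for 16 h with Tocris library compounds at 10 µM (n = 12 larvae per compound). Skeletal-muscle LC3 puncta area relative to body area was measured by high-content confocal imaging before and after 4 h of 100 mM NH4Cl (autophagic flux), normalised to vehicle (DMSO), and reported as log2 fold change.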

SMILES | LC3 puncta (log2)
COc1cc(N)c(Cl)cc1C(=O)OCCCN1CCCCC1 | -0.0084
O=C(O)C1=CCCNC1 [Guvacine hydrochloride] | -0.168
COCCOC(=O)C1=C(C)NC(C)=C(C(=O)OC(C)C)C1c1cccc([N+](=O)[O-])c1 (stereo not given) [Nimodipine] | 0.31
CCc1nc(N)nc(N)c1-c1ccc(Cl)cc1 [Pyrimethamine] | 0.169
Nc1nc2ccc(OC(F)(F)F)cc2s1 [Riluzole] | 0.289
O=C(OCCN1CCOCC1)C1(c2ccccc2)CCCCC1 [PRE-084 hydrochloride] | 0.215
CCCC[C@@H](C=O)NC(=O)[C@H](CC(C)C)NC(=O)OCc1ccccc1 [Calpeptin] | 1.15
c1ccc2sc(N3CCN(Cc4ccc5c(c4)OCO5)CC3)nc2c1 [2-[1-(4-Piperonyl)piperazinyl]benzothiazole] | 0.135
COc1cc2c(CCNC(C)=O)c[nH]c2cc1Cl [6-Chloromelatonin] | -0.363
O=C(NCCCN1CCCCCC1)C(c1ccccc1)C1CCCCC1 (stereo not given) | 0.0552
CCN(CC)CCOCCOC(=O)C1(c2ccccc2)CCCC1 [Carbetapentane citrate] | -0.0165
COc1ccc2[nH]c(I)c(CCNC(C)=O)c2c1 [2-Iodomelatonin] | 0.515
CC(=O)N1CCN(C)CC1 [1-Acetyl-4-methylpiperazine hydrochloride] | 0.18
CC1=C(/C=C/C(C)=C/C=C/C(C)=C/C(=O)O)C(C)(C)CCC1 [Retinoic acid] | 0.44
O=C(O)CC/C=C\C[C@H]1CO[C@@H](c2ccccc2Cl)O[C@H]1c1ccccc1O | -0.249
O=C(NCCN1CCCCC1)c1ccc(I)cc1 [N-[2-(Piperidinylamino)ethyl]-4-iodobenzamide] | 0.492
N=C(N)SCCc1c[nH]cn1 [Imetit dihydrobromide] | 0.595
CCN(CC)CCOC(=O)C1(c2ccc([N+](=O)[O-])cc2)CCCC1 [Nitrocaramiphen hydrochloride] | 0.254
NS(=O)(=O)c1cc2c(cc1Cl)NC(C1CC3C=CC1C3)NS2(=O)=O (stereo not given) [Cyclothiazide] | -0.147
O=C1c2ccccc2CCC1CNCCc1ccc(O)cc1 (stereo not given) [HEAT hydrochloride] | 0.103

SMILES | LC3 puncta (log2)
CCCCCCN(CCCCCC)C(=O)Cc1c(-c2ccc(Cl)cc2)[nH]c2ccc(Cl)cc12 | 0.364
CC(C)NC[C@@H](O)COc1cccc2ccccc12 [(R)-(+)-Propranolol hydrochloride] | 0.00434
CC#CCOC(=O)C1=CCCN(C)C1 [Arecaidine but-2-ynyl ester tosylate] | 0.463
CN1CCC(=C2c3ccccc3CC(=O)c3sccc32)CC1 [Ketotifen fumarate] | 0.589
N[C@H]1CCN(O)C1=O | 0.0498
CC(CCCCC(=O)Nc1ccc(C(F)(F)F)cc1)NCCc1cnc[nH]1 (stereo not given) [HTMT dimaleate] | 0.258
O=C1CC2(CCCC2)CC(=O)N1CCCCNCC1COc2ccccc2O1 (stereo not given) | -0.00847
CNCCCCOc1ccccc1Cc1ccccc1 [Bifemelane] | 0.531
CNC(=O)c1cc2c(cn1)[nH]c1ccccc12 | 0.13
CC(C)NCC(O)COc1cccc2ccccc12 (stereo not given) [Propranolol hydrochloride] | 0.0203
N[C@@H](CSS(=O)(=O)O)C(=O)O [S-Sulfo-L-cysteine sodium salt] | -0.101
CSc1ccc2c(c1)C(N1CCN(C)CC1)Cc1ccccc1S2 (stereo not given) [Methiothepin maleate] | -0.425
NCC(O)(CS(=O)(=O)O)c1ccc(Cl)cc1 (stereo not given) [2-Hydroxysaclofen] | 0.46
O=C(O)c1cc(=O)c2c(Cl)cc(Cl)cc2[nH]1 [5,7-Dichlorokynurenic acid] | -0.0706
CC(C)[C@H]1CC[C@H](C(=O)N[C@H](Cc2ccccc2)C(=O)O)CC1 [Nateglinide] | 0.316
NC(N)=NC(N)=Nc1cccc(Cl)c1 [m-Chlorophenylbiguanide hydrochloride] | 0.136
O=C(/C=C/c1ccc(O)c(O)c1)O[C@H](Cc1ccc(O)c(O)c1)C(=O)O [Rosmarinic acid] | 0.0606
O=[N+]([O-])c1cccc2c(Br)[nH]nc12 [3-Bromo-7-nitroindazole] | 0.159
C1COC(NC(C2CC2)C2CC2)=N1 [Rilmenidine hemifumarate] | 0.278
CCC(C)N(C)C(=O)c1cc2ccccc2c(-c2ccccc2Cl)n1 (stereo not given) | -0.0562
